Giardia FBPA inh: qHTS Assay for Inhibitors of Fructose-1,6-bisphosphate Aldolase from Giardia Lamblia; A8B2U2; purified Giardia FBPA; Potency, µM (titrated, usually from 59.6 µM), usual class: inhibitors; hit rate 0.71% among 290,000; also: nearly all actives have a fitted effect of over 55% in size
Target sequence (A8B2U2 whole entry, looked up): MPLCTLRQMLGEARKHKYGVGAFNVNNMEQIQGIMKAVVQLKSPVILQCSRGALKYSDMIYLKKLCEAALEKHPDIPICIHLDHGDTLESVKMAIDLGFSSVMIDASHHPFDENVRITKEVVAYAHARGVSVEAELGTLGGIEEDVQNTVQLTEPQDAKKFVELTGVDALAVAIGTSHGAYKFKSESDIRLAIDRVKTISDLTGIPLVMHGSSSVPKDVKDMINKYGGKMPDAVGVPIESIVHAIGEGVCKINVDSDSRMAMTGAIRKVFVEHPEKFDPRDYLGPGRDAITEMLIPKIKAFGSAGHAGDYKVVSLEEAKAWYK
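Giardia FBPA (40 nM reagent) was preincubated 10 min at RT with compound (up to 57.5 uM final), then substrate plus GAPDH/TPI/NAD/arsenate coupling system with diaphorase/resazurin was added; resorufin fluorescence (525/598 nm) was read after 20 min.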
LmPK inh: qHTS Assay for Inhibitors of Leishmania Mexicana Pyruvate Kinase (LmPK) | Q27686 | AID 1721, 2009 | purified LmPK, Kinase-Glo ATP luminescence, 1 h | hit rate 0.37% among 290,000 | Potency, µM (titrated, usually from 57.5 µM), usual class: inhibitors
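Pyruvate kinase activity monitored as ATP production (luciferase luminescence). Conditions: 0.1 nM enzyme, 0.5 mM PEP, 0.1 mM ADP, 1 h, RT; normalized against uninhibited and no-enzyme wells.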
CHX counter: Cycloheximide Counterscreen for Small Molecule Inhibitors of Shiga Toxin. max response, %. hit rate 12% among 300,000. cell reporter, cycloheximide protein synthesis inhibition counterscreen; in the data active = max response mostly above about 13%, no sharp cut-off; inactive = mostly below about 14%; also: read at 38.3 µM for the half of the compounds with a filed dose
Tb PYK inh: qHTS of Trypanosoma Brucei Inhibitors; pyruvate kinase (Trypanosoma brucei), Q57TT1; TbPYK enzyme, Kinase-Glo Plus ATP luminescence, 45 min; Potency, µM (series often up to 76.8 µM), usual class: inhibitors; hit rate 0.12% among 410,000; also: nearly all actives have a fitted effect of over 50% in size
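TbPYK + substrate in 50 mM TEA pH 7.2, 100 mM KCl, 10 mM MgCl2, 0.05% BSA, 0.01% Tween-20; cpd pinned; ADP 130 uM final; 45 min RT; Kinase-Glo Plus 10 min; luminescence endpoint.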
Shiga toxin inh: A qHTS for Small Molecule Inhibitors of Shiga Toxin. Vero cells, Shiga toxin protein synthesis inhibition reporter. inhibition, % at 38.7 µM. hit rate 9.2% among 290,000. AID 2315, 2010; in the data active = inhibition mostly above about 28%, no sharp cut-off; inactive = mostly below about 43%
Sm TGR block: qHTS Assay for the Inhibitors of Schistosoma Mansoni Peroxiredoxins. Schistosoma mansoni thioredoxin glutathione reductase (TGR), Q962Y6. purified TGR, DTNB reduction, TNB absorbance 405 nm. Potency, µM (top dose mostly 114 µM), actives largely listed as inhibitors. hit rate 3% among 360,000. AID 485364, 2010; also: nearly all actives have a fitted effect of over 60% in size
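Kinetic colorimetric format: TGR-catalysed, NADPH-driven DTNB reduction monitored via TNB absorbance. Enzyme dispensed at 20 nM; compound exposure 15 min at room temperature before reaction start.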
Large screens that a line does not name were inactive. This is one part of a sample in which hits are shown more often than they occur. Unless noted, calls follow the shape of the dose curve; as a rule, active = well fitted curve in the direction sought with a large enough effect; inconclusive = small, poorly fitted or top-dose-only effect, or another doubt; inactive = no such curve, though single readings can be large; an effect the other way counts as inactive or inconclusive.

O=C(O)c1ccc(-n2c(-c3ccccc3)n[nH]c2=S)cc1	Tb PYK inh inconclusive
Cc1cccc(-c2nnc(SCC(=O)NC3CCCCC3)o2)c1	none (no result: Giardia FBPA inh, LmPK inh, CHX counter, Shiga toxin inh)
O=C(CC1CCCCC1)NCCS(=O)(=O)N1CCN(c2ccccc2)CC1	none (no result: Giardia FBPA inh, LmPK inh, CHX counter, Shiga toxin inh)
Cc1cc(F)ccc1S(=O)(=O)Nc1ccc(O)c(Sc2ncn[nH]2)c1	Giardia FBPA inh inconclusive, Sm TGR block inconclusive
O=C(CSc1ncn[nH]1)Nc1nnc(-c2ccccc2)s1	CHX counter 67, Shiga toxin inh 91
O=C(CSc1ncn[nH]1)N1N=C2/C(=C/c3ccco3)CCCC2C1c1ccco1 (stereo not drawn)	none
Cn1cccc1/C=N/NC(=O)CSc1nc2ccccc2[nH]1	CHX counter 20
N#CC(C#N)=NNc1ccc(OC(F)(F)F)cc1	CHX counter 44, Shiga toxin inh 60 (no result: LmPK inh, Tb PYK inh, Sm TGR block)
Cc1cnc(CNc2ccnc(-c3cccc(C#N)c3)n2)cn1	none (no result: LmPK inh, CHX counter, Tb PYK inh, Shiga toxin inh, Sm TGR block)
O=C(Nc1ccccc1)N(C1=NCCCCS1)c1cccc2ccccc12	CHX counter 46
CN(C)/C=N/c1ncc(C(=O)c2ccccc2)s1	CHX counter 52, Shiga toxin inh 66
CCNC(=O)C1CC(=O)N(c2ccc(OCC)cc2)C1 (stereo not drawn)	none
CC(C)CN(C[C@@H](OP(=O)(O)O)[C@H](Cc1ccccc1)NC(=O)O[C@@H]1CCOC1)S(=O)(=O)c1ccc(N)cc1	none (no result: Giardia FBPA inh, LmPK inh, CHX counter, Shiga toxin inh, Sm TGR block)
Cc1ccc2c(c1)-c1nc(-c3ccc4c(c3)NC(=O)CO4)cc(-c3ccc(Cl)cc3)c1CO2	none (no result: Giardia FBPA inh, LmPK inh, CHX counter, Shiga toxin inh)
CN(C)CCCn1c2c(c(SCC(=O)Nc3nccs3)nc1=O)CCC2	none (no result: Giardia FBPA inh, LmPK inh, CHX counter, Shiga toxin inh)
Cc1ccc2oc(C(=O)N(Cc3sccc3C)C3CCS(=O)(=O)C3)c(C)c2c1 (stereo not drawn)	none (no result: Giardia FBPA inh, LmPK inh, CHX counter, Shiga toxin inh)
O=C(CCNC(=O)c1ccc(Br)cc1)Nc1nccs1	CHX counter 19
Cc1ccc(CNC(=O)CSc2ncc(C(=O)Nc3ccccc3)c(=O)n2C)cc1	none (no result: Giardia FBPA inh, LmPK inh, CHX counter, Shiga toxin inh)
O=C(c1ccc(-c2ccccc2Cl)o1)N1CCN(c2ccccc2O)CC1	none (no result: Giardia FBPA inh, LmPK inh, CHX counter, Shiga toxin inh)
Cc1ccc(C)c(N=Nc2ccc(O)c3ncccc23)c1	CHX counter 43, Shiga toxin inh 151
COc1nc(NCCc2ccc(OC)c(OC)c2)nc(Nc2ccccc2)n1	CHX counter 54 (no result: Shiga toxin inh)
O=C(Nc1ccc2nc(SCC(=O)N3CCc4ccccc43)sc2c1)c1ccc(F)cc1	none (no result: Giardia FBPA inh, LmPK inh, CHX counter, Shiga toxin inh)
Cc1csc2nc(NC(=O)c3ccccc3)sc(=O)c12	CHX counter 12
Cc1cccc(OCCn2cc(/C=N/NC(=O)c3ccncc3)c3ccccc32)c1	CHX counter 11, Shiga toxin inh 28
O=C(c1cc(-c2ccccc2Cl)on1)N1CCN(C(=O)c2ccco2)CC1	none (no result: Giardia FBPA inh)
O=C1C(=O)C(c2ccccc2)C(=O)C1c1ccccc1 (stereo not drawn)	none (no result: Giardia FBPA inh, LmPK inh, CHX counter, Shiga toxin inh, Sm TGR block)
COc1ccc(CCN(C)C(=O)COC(=O)/C=C/c2ccc(C)o2)cc1OC	Tb PYK inh inconclusive, Sm TGR block 16µM (no result: Giardia FBPA inh, LmPK inh, CHX counter, Shiga toxin inh)
COc1ccc(C(=O)NC(=S)N(Cc2ccccc2)Cc2ccccc2)cc1	CHX counter 32, Shiga toxin inh 144
CCOCCc1nn2c(=O)cc(COC(=O)c3ccc(NC(=O)c4cccs4)cc3)nc2s1	none (no result: Giardia FBPA inh, LmPK inh, CHX counter, Shiga toxin inh)
Cc1cccc(NC(=O)c2oc3ccccc3c2NC(=O)c2cc(=O)c3ccc(C)cc3o2)c1	none (no result: Giardia FBPA inh, LmPK inh, CHX counter, Shiga toxin inh)
COc1cccc(CN2CCNC(=O)C2CC(=O)O)c1OC (stereo not drawn)	Sm TGR block 40µM
CC(CCc1ccccc1)NC(=O)c1ccc(NC(=O)c2ccccc2)cc1 (stereo not drawn)	none
C=CCn1c(C)cc(C(=O)COc2nncc3ccccc23)c1C	CHX counter 68.9, Shiga toxin inh 159.0
C=CCn1c(O)c(C(C)=NCCc2ccccc2)c(=O)[nH]c1=O	none
COc1ccc(C)c2sc(=NC(=O)c3ccccc3)n(C)c12	CHX counter 18, Shiga toxin inh 69
O=c1[nH]nc(SCCS(=O)(=O)c2ccc(F)cc2)n1-c1ccccc1	CHX counter 12.2
CC1CCC/C(=N\NC(=O)Nc2ccccc2)C1 (stereo not drawn)	CHX counter 27, Shiga toxin inh 53
O=C(NCc1cccc2[nH]ccc12)C1CCC(=O)N(CCc2ccc(Cl)cc2)C1 (stereo not drawn)	none (no result: Giardia FBPA inh)
Cc1ccc(-c2csc(-c3ccncc3)n2)cc1	CHX counter 25.9, Shiga toxin inh 95.8 (no result: Sm TGR block)
CSc1ncc(C(=O)Nc2cccc(Cl)c2C)c(C)n1	none
O=C(CSc1ncn[nH]1)NCCc1ccccc1	none
O=C(NCC1(c2ccccc2)CCCC1)c1ccco1	none
Cc1ccc(C(=O)NCc2ccc3c(c2)OCO3)cc1C	CHX counter 35, Shiga toxin inh 55
O=C(Nc1ccccc1)c1[nH]ncc1[N+](=O)[O-]	none
CNc1cccc2c1C(=O)c1ccccc1C2=O	CHX counter 16
Cc1cc(C(=O)CN2C(=O)C(=O)N(C3CCCC3)C2=O)c(C)n1-c1ccc(F)cc1	Giardia FBPA inh inconclusive
CC(C)COC(=O)N(C)C[C@H]1OCc2cnnn2CCCC(=O)N([C@H](C)CO)C[C@H]1C	none (no result: Giardia FBPA inh, LmPK inh, CHX counter, Shiga toxin inh, Sm TGR block)
CC(CNC(=O)c1ccccc1Cl)c1ccccc1 (stereo not drawn)	CHX counter 34, Shiga toxin inh 36
O=C(CSc1nc2ccccc2[nH]1)Nc1nc(-c2ccc(Br)cc2)cs1	none

Screening data deposited in PubChem BioAssay by National Center for Advancing Translational Sciences (NCATS).
